# Measured values reported in PubChem BioAssay AID1159580 (chemical genetic matrix, 2015).
# Hit rate of the full screen: of about 5,500 compounds, about 2,000 (36%) were called active. Inconclusive results (about 18%) are left out. This is one part of the list. A number with no mark means an inactive call. Rule as the data show it: active = normalized growth mostly below about 0.91 (no sharp cut-off); inconclusive = no clear call, values can overlap the other calls; inactive = mostly above about 0.92.
# Experiment: chemical genetic growth profiling, strain panel (AID 1159580);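 also: tested at 20 µM; growth read once vehicle control cultures reached saturation at 30 °C; 1 = growth at the plate median or of vehicle wells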
# Conditions: S. cerevisiae deletion strains, growth OD
compound,measurement,setting,value
CO/N=C1/CN(c2nc3c(cc2F)c(=O)c(C(=O)O)cn3C2CC2)CC1CN (centres undefined),normalized growth,"locus YAL021C, strain ccr4, stronger effect = lower value",1
same,normalized growth,"locus YAL026C, strain drs2, stronger effect = lower value",1.02
same,normalized growth,"locus YAL030W, strain snc1, stronger effect = lower value",0.992
same,normalized growth,"locus YBL061C, strain skt5, stronger effect = lower value",0.99
same,normalized growth,"locus YBR009C, strain hhf1, stronger effect = lower value",0.953
same,normalized growth,"locus YBR023C, strain chs3, stronger effect = lower value",1.02
same,normalized growth,"locus YBR171W, strain sec66, stronger effect = lower value",1.02
same,normalized growth,"locus YBR231C, strain swc5, stronger effect = lower value",0.998
same,normalized growth,"locus YBR279W, strain paf1, stronger effect = lower value",1.02
same,normalized growth,"locus YCL011C, strain gbp2, stronger effect = lower value",1.01
same,normalized growth,"locus YCL016C, strain dcc1, stronger effect = lower value",0.973
same,normalized growth,"locus YCL069W, strain vba3, stronger effect = lower value",1.02
same,normalized growth,"locus YCR088W, strain abp1, stronger effect = lower value",1.02
same,normalized growth,"locus YDL005C, strain med2, stronger effect = lower value",1.04
same,normalized growth,"locus YDL040C, strain nat1, stronger effect = lower value",1
same,normalized growth,"locus YDR001C, strain nth1, stronger effect = lower value",1.02
same,normalized growth,"locus YDR069C, strain doa4, stronger effect = lower value",0.979
same,normalized growth,"locus YDR137W, strain rgp1, stronger effect = lower value",1.07
same,normalized growth,"locus YDR159W, strain sac3, stronger effect = lower value",0.975
same,normalized growth,"locus YDR195W, strain ref2",0.979
same,normalized growth,"locus YDR297W, strain sur2, stronger effect = lower value",1
same,normalized growth,"locus YDR334W, strain swr1, stronger effect = lower value",1.02
same,normalized growth,"locus YDR335W, strain msn5, stronger effect = lower value",1.01
same,normalized growth,"locus YDR392W, strain spt3, stronger effect = lower value",0.937
same,normalized growth,"locus YEL003W, strain gim4, stronger effect = lower value",1.03
same,normalized growth,"locus YEL037C, strain rad23, stronger effect = lower value",1.02
same,normalized growth,"locus YEL061C, strain CIN8 (second series), stronger effect = lower value",1.01
same,normalized growth,"locus YER015W, strain faa2, stronger effect = lower value",1.01
same,normalized growth,"locus YER016W, strain bim1, stronger effect = lower value",1.04
same,normalized growth,"locus YER111C, strain swi4, stronger effect = lower value",1.03
same,normalized growth,"locus YER155C, strain BEM2 (second series), stronger effect = lower value",0.977
same,normalized growth,"locus YFR010W, strain ubp6, stronger effect = lower value",0.982
same,normalized growth,"locus YGL167C, strain pmr1, stronger effect = lower value",1.01
same,normalized growth,"locus YGL173C, strain kem1, stronger effect = lower value",0.987
same,normalized growth,"locus YGL227W, strain vid30, stronger effect = lower value",1.01
same,normalized growth,"locus YGL240W, strain doc1, stronger effect = lower value",0.967
same,normalized growth,"locus YGL253W, strain hxk2, stronger effect = lower value",1.02
same,normalized growth,"locus YHR013C, strain ard1, stronger effect = lower value",1.02
same,normalized growth,"locus YHR027C, strain rpn1, stronger effect = lower value",1
same,normalized growth,"locus YHR030C, strain SLT2, stronger effect = lower value",0.983
same,normalized growth,"locus YHR079C, strain IRE1, stronger effect = lower value",0.949
same,normalized growth,"locus YHR142W, strain chs7, stronger effect = lower value",1.02
same,normalized growth,"locus YJL092W, strain hpr5, stronger effect = lower value",0.973
same,normalized growth,"locus YJL095W, strain BCK1 (second series), stronger effect = lower value",0.992
same,normalized growth,"locus YJL095W, strain BCK1, stronger effect = lower value",0.98
same,normalized growth,"locus YJL115W, strain asf1, stronger effect = lower value",0.956
same,normalized growth,"locus YJL129C, strain trk1, stronger effect = lower value",0.997
same,normalized growth,"locus YJL154C, strain vps35, stronger effect = lower value",1.02
same,normalized growth,"locus YJL164C, strain tpk1, stronger effect = lower value",0.985
same,normalized growth,"locus YJL166W, strain qcr8, stronger effect = lower value",0.998
same,normalized growth,"locus YJL187C, strain SWE1, stronger effect = lower value",0.998
same,normalized growth,"locus YJR066W, strain TOR1, stronger effect = lower value",0.949
same,normalized growth,"locus YKL160W, strain elf1, stronger effect = lower value",1.02
same,normalized growth,"locus YKR026C, strain gcn3, stronger effect = lower value",1.01
same,normalized growth,"locus YKR091W, strain srl3, stronger effect = lower value",1.01
same,normalized growth,"locus YLL001W, strain dnm1, stronger effect = lower value",0.98
same,normalized growth,"locus YLL026W, stronger effect = lower value",1.01
same,normalized growth,"locus YLL041C, strain sdh2, stronger effect = lower value",1.02
same,normalized growth,"locus YLR027C, strain aat2, stronger effect = lower value",1.01
same,normalized growth,"locus YLR113W, strain HOG1, stronger effect = lower value",0.999
same,normalized growth,"locus YLR221C, strain rsa3, stronger effect = lower value",0.98
same,normalized growth,"locus YLR258W, strain gsy2, stronger effect = lower value",1.02
same,normalized growth,"locus YLR262C, strain YPT6 (second series), stronger effect = lower value",0.978
same,normalized growth,"locus YLR320W, strain mms22, stronger effect = lower value",0.707 (active)
same,normalized growth,"locus YLR342W, strain FKS1, stronger effect = lower value",0.958
same,normalized growth,"locus YLR357W, strain rsc2, stronger effect = lower value",0.981
same,normalized growth,"locus YLR370C, strain arc18, stronger effect = lower value",1.02
same,normalized growth,"locus YLR384C, strain iki3, stronger effect = lower value",1.01
same,normalized growth,"locus YML120C, strain ndi1, stronger effect = lower value",0.998
same,normalized growth,"locus YMR058W, strain fet3, stronger effect = lower value",0.816 (active)
same,normalized growth,"locus YMR125W, strain sto1, stronger effect = lower value",1.02
same,normalized growth,"locus YMR129W, stronger effect = lower value",1.01
same,normalized growth,"locus YMR205C, strain PFK2, stronger effect = lower value",1.01
same,normalized growth,"locus YMR231W, strain pep5, stronger effect = lower value",1.01
same,normalized growth,"locus YNL071W, strain lat1, stronger effect = lower value",1.02
same,normalized growth,"locus YNL183C, strain NPR1, stronger effect = lower value",0.903
same,normalized growth,"locus YNL209W, strain ssb2, stronger effect = lower value",1.01
same,normalized growth,"locus YNL248C, strain rpa49, stronger effect = lower value",1.02
same,normalized growth,"locus YNL322C, strain KRE1 (second series), stronger effect = lower value",1.03
same,normalized growth,"locus YNR049C, strain mso1, stronger effect = lower value",1.01
same,normalized growth,"locus YOR001W, strain rrp6, stronger effect = lower value",1.01
same,normalized growth,"locus YOR070C, strain gyp1, stronger effect = lower value",1
same,normalized growth,"locus YOR080W, strain dia2, stronger effect = lower value",0.974
same,normalized growth,"locus YOR083W, strain WHI5, stronger effect = lower value",0.987
same,normalized growth,"locus YOR106W, strain vam3, stronger effect = lower value",0.993
same,normalized growth,"locus YOR231W, strain MKK1, stronger effect = lower value",0.989
same,normalized growth,"locus YOR265W, strain rbl2, stronger effect = lower value",1.01
same,normalized growth,"locus YOR270C, strain vph1, stronger effect = lower value",1.03
same,normalized growth,"locus YOR290C, strain snf2, stronger effect = lower value",1.03
same,normalized growth,"locus YPL051W, strain arl3, stronger effect = lower value",1
same,normalized growth,"locus YPL078C, strain atp4, stronger effect = lower value",1.04
same,normalized growth,"locus YPL106C, strain sse1, stronger effect = lower value",1.01
same,normalized growth,"locus YPL240C, strain hsp82, stronger effect = lower value",1.02
same,normalized growth,"locus YPL256C, strain CLN2, stronger effect = lower value",1
